Bioassay records deposited in PubChem by Johns Hopkins Ion Channel Center.
KCNK3 inh: human KCNK3 channel inhibition, primary screen; O14649; hit rate 0.84% among 340,000; AID 602410; CHO-KCNK3 thallium flux, FluxOR fluorescence; stronger effect = lower value; B-score at 10 µM;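 active = B-score under library mean minus 4 SD, starting fluorescence ratio at most library mean plus 5 SD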;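 note: more negative B-score means stronger inhibition of thallium flux through KCNK3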
TMEM16A act: mouse TMEM16A channel activation, primary screen. Q8BHY3. HEK293 TMEM16A/YFP-H148Q/I152L, iodide quench fluorescence; stronger effect = lower value. B-score at 10 µM. hit rate 0.3% among 340,000;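 active = fluorescence-ratio B-score plate-corrected deviation score at least 3 library SD below zero, with starting fluorescence score within 5 deviations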;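 note: channel opened by trigger with iodide after compound preincubation; score built on the fluorescence ratio of max minus min over baseline; more negative score means more quench and so TMEM16A activation or potentiation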
KCNK9 inh: blocks the human KCNK9 two-pore domain potassium channel; Q9NPC2; HEK293 KCNK9, FluxOR thallium flux fluorescence; stronger effect = lower value; AID 488922; B-score at 10 µM; hit rate 1.2% among 310,000;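 active = ratio B-score over 3 SD below the library mean, with starting fluorescence within 5 SD of its mean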;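 note: negative B-score means less thallium flux so channel inhibition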
Target sequence (Q9NPC2 whole entry, looked up, the tested form may be a part): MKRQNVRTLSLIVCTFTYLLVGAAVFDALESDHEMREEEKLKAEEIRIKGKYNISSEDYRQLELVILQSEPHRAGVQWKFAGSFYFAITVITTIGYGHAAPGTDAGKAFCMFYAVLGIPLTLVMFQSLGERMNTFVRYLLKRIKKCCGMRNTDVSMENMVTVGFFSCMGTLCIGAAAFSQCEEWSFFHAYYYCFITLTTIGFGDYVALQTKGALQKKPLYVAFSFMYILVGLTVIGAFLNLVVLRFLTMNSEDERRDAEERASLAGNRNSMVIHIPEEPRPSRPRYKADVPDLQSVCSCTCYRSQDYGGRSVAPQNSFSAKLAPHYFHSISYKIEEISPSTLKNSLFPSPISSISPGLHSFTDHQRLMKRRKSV
Kir21 inh: Kir2.1 (mouse) channel inhibition | HEK293-Kir2.1, FluxOR thallium flux fluorescence; stronger effect = lower value | hit rate 0.85% among 310,000 | B-score at 10 µM | P35561 | AID 1672;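 active = fluorescence ratio B-score at or below minus 3 SD of library scores, with starting-brightness B-score within 2 SD, cut at about -4.2 in these data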;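 note: channel flux triggered by added potassium and thallium sulfate stimulus; B-score of peak minus minimum fluorescence over baseline after thallium stimulus; more negative B-score means stronger Kir2.1 block with less thallium influx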
ANO1 block: mouse TMEM16A channel inhibition, primary screen; HEK293 TMEM16A/YFP iodide influx fluorescence, ionomycin; normalized B-score (activity score, 25-100; higher = stronger inhibition) at 10 µM; hit rate 1.2% among 310,000; AID 588511;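 active = ratio plate-corrected score three or more library SD toward inhibition, starting fluorescence score within five deviations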;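 note: score derived from kinetic fluorescence span divided by baseline fluorescence per well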
KCNK9 inh conf: human KCNK9 inhibitor confirmation | shares compounds with KCNK9 inh | HEK293 KCNK9 cells, FluxOR thallium flux fluorescence | inhibition, % at 10 µM | hit rate 43% among 4,900 | AID 492992;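 active = thallium signal inhibited by more than 5 SD of the compound-free buffer control wells, on both duplicate plates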;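 note: 0% = assay buffer control wells without compound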
Kir2-1 spec: selectivity of KCNK9 modulators against mouse Kir2.1; shares compounds with KCNK9 inh; Kir2.1 cells, FluxOR thallium flux fluorescence; inhibition, % at 10 µM; hit rate 4% among 4,900; AID 492993;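 active = thallium signal drop more than 5 SD beyond the mean of the no-compound control wells, seen in both duplicate plates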;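 note: signal is fluorescence rise after thallium addition divided by baseline fluorescence; plate controls were assay buffer only for no effect and full block by chlorpromazine control for full effect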
HEK293 Tl ctr: non-induced cell nonspecific activity of KCNK9 modulators; hit rate 40% among 4,900; shares compounds with KCNK9 inh; non-induced KCNK9-HEK293, FluxOR thallium flux; inhibition, % at 10 µM;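 active = thallium signal drop beyond 5 SD of the untreated control mean, on both duplicate plates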;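 note: plate controls were buffer only IC0 wells for no effect and SID17386958 at its maximal inhibitory level for full effect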
Numbers without * were called inactive. This is a sample that favours compounds with a hit; in the whole collection about 3.5% have one here.

How did O=C(Cc1ccccc1F)Nc1cc(Cl)ccc1N1CCCC1 do in these assays?
KCNK3 inh: inactive; TMEM16A act: inactive; KCNK9 inh: inactive; Kir21 inh: -0.57; ANO1 block: inactive

What do the screens show for `CN(C)c1nc(SCc2ccc(Cl)cc2)nc2c1CCCC2`?
KCNK3 inh: inactive; TMEM16A act: inactive; KCNK9 inh: -9.9*; Kir21 inh: 1.8; ANO1 block: inactive; KCNK9 inh conf: 34%*; Kir2-1 spec: inactive; HEK293 Tl ctr: 56%*

What do the screens show for `CCCCCCCOC(=O)C[N+](C)(C)CCOC1CC2CCC1(C)C2(C)C` (configuration not stated)?
KCNK3 inh: inactive; TMEM16A act: inactive; KCNK9 inh: -11*; Kir21 inh: -8.2*; KCNK9 inh conf: 54%*; Kir2-1 spec: 73%*; HEK293 Tl ctr: 22%*

How did O=C(Cc1cccc(NC(=O)C2CCCN(C(=O)C3CCC3)C2)c1)Nc1cccc(C(=O)N2CCCC2)c1 (configuration not stated) do in these assays?
KCNK3 inh: inactive; TMEM16A act: inactive

How did CCCCN(CC)C(=O)CSc1nc2n[nH]c(C)c2c(=N)n1-c1cccc(C)c1 do in these assays?
KCNK3 inh: inactive; TMEM16A act: inactive; KCNK9 inh: -9.2*; Kir21 inh: -0.4; ANO1 block: inactive; KCNK9 inh conf: 34%*; Kir2-1 spec: inactive; HEK293 Tl ctr: inactive

Results for Cc1c(C)n(Cc2ccccc2)c2ccc(C(=O)O)cc12 ?
KCNK3 inh: inactive; TMEM16A act: inactive; KCNK9 inh: inactive; Kir21 inh: 0.57; ANO1 block: inactive

How did CCOC(=O)c1c(NC(=O)C(=O)N/N=C/c2ccc(O)c(OC)c2)sc2c1CCCCC2 do in these assays?
KCNK3 inh: inactive; TMEM16A act: inactive; KCNK9 inh: -8.5*; Kir21 inh: -0.68; ANO1 block: inactive; KCNK9 inh conf: 56%*; Kir2-1 spec: inactive; HEK293 Tl ctr: 30%*

How did CCCOc1ccc(-c2c(=O)n(OCc3ccc([N+](=O)[O-])cc3)c3ccccc3[n+]2[O-])cc1 do in these assays?
KCNK3 inh: inactive; TMEM16A act: inactive; KCNK9 inh: -11*; Kir21 inh: 1.4; ANO1 block: inactive; KCNK9 inh conf: 50%*; Kir2-1 spec: inactive; HEK293 Tl ctr: 34%*

How did O=C(NN1C(=O)c2ccccc2C1=O)C1C2CCCCC21 (configuration not stated) do in these assays?
KCNK3 inh: inactive; TMEM16A act: inactive; KCNK9 inh: inactive; Kir21 inh: 0.07; ANO1 block: inactive; KCNK9 inh conf: inactive; Kir2-1 spec: inactive; HEK293 Tl ctr: inactive

Results for Cc1ccc(C)c(S(=O)(=O)NCC(c2ccco2)N2CCc3ccccc3C2)c1 (configuration not stated) ?
KCNK3 inh: inactive; TMEM16A act: inactive; KCNK9 inh: -11*; Kir21 inh: -0.23; ANO1 block: inactive; KCNK9 inh conf: 48%*; Kir2-1 spec: inactive; HEK293 Tl ctr: 41%*

How did COc1ccccc1CN1CCN(S(=O)(=O)c2ccccc2)CC1 do in these assays?
KCNK3 inh: inactive; TMEM16A act: inactive; KCNK9 inh: inactive; Kir21 inh: -0.36; ANO1 block: inactive; KCNK9 inh conf: inactive; Kir2-1 spec: inactive; HEK293 Tl ctr: inactive

Results for COc1ccc(C(=O)C2CCCN(C(=O)c3ccc(CSC)o3)C2)cc1F (configuration not stated) ?
KCNK3 inh: inactive; TMEM16A act: inactive; KCNK9 inh: inactive; Kir21 inh: -1.1; ANO1 block: inactive; KCNK9 inh conf: inactive; Kir2-1 spec: inactive; HEK293 Tl ctr: inactive

What do the screens show for `Oc1ccc(CN2CCCCC2)c2cccnc12`?
KCNK3 inh: inactive; TMEM16A act: inactive; KCNK9 inh: inactive; Kir21 inh: -1.4; ANO1 block: inactive

How did CC(=O)N1CC(c2ccccc2)C(c2ccc(Cl)cc2)=N1 (configuration not stated) do in these assays?
KCNK3 inh: inactive; TMEM16A act: inactive; KCNK9 inh: -9*; Kir21 inh: -0.82; ANO1 block: inactive; KCNK9 inh conf: inactive; Kir2-1 spec: inactive; HEK293 Tl ctr: inactive

Results for CCCOc1nc(C)cc(COC)c1C(N)=O ?
KCNK3 inh: inactive; TMEM16A act: inactive; KCNK9 inh: inactive; Kir21 inh: 0.89; ANO1 block: inactive

How did Cc1nnc(SCc2ccccc2)nc1-c1ccccc1 do in these assays?
KCNK3 inh: inactive; TMEM16A act: inactive; KCNK9 inh: inactive; Kir21 inh: -0.92; ANO1 block: inactive; KCNK9 inh conf: inactive; Kir2-1 spec: inactive; HEK293 Tl ctr: inactive

How did CCN(CC1CCCN(CCc2cccc(F)c2)C1)C(=O)c1ccc(CSC)o1 (configuration not stated) do in these assays?
KCNK3 inh: inactive; TMEM16A act: inactive; KCNK9 inh: inactive; Kir21 inh: -2.4; ANO1 block: inactive

How did CC1CCN(CCCNC(=O)c2ccc3c(Cl)c4c(nc3c2)CCCC4)CC1 do in these assays?
KCNK3 inh: inactive; TMEM16A act: inactive; KCNK9 inh: inactive; Kir21 inh: -1.2; ANO1 block: inactive

Results for Cc1cc(Nc2ccc(Cl)cc2)n(-c2ccccc2)n1 ?
KCNK3 inh: inactive; TMEM16A act: inactive; KCNK9 inh: inactive; Kir21 inh: -0.08; ANO1 block: inactive

Results for CN(C)c1ccc(-n2cccc2/C=C/[N+](=O)[O-])cc1 ?
KCNK3 inh: inactive; TMEM16A act: inactive; KCNK9 inh: inactive; Kir21 inh: -1.2; ANO1 block: inactive

What do the screens show for `O=C(COC(=O)c1c2c(nc3ccccc13)CCCCC2)c1ccc(Cl)s1`?
KCNK3 inh: inactive; TMEM16A act: inactive; KCNK9 inh: -13*; Kir21 inh: -0.75; ANO1 block: inactive; KCNK9 inh conf: 46%*; Kir2-1 spec: inactive; HEK293 Tl ctr: inactive

What do the screens show for `CCOc1ccc(N(CC(=O)Nc2ccc(C)c(C)c2)S(C)(=O)=O)cc1`?
KCNK3 inh: inactive; TMEM16A act: inactive; KCNK9 inh: inactive; Kir21 inh: 0.36; ANO1 block: inactive

Results for Cc1ccc(CN2CCN(Cc3ccccc3C(F)(F)F)CC2)cc1 ?
KCNK3 inh: inactive; TMEM16A act: inactive; KCNK9 inh: inactive; Kir21 inh: -4.5*; ANO1 block: inactive; KCNK9 inh conf: inactive; Kir2-1 spec: inactive; HEK293 Tl ctr: inactive

Results for Cc1ccc(/C(=N\O)c2oc3c(C)c4oc(=O)cc(C)c4cc3c2C)cc1 ?
KCNK3 inh: inactive; TMEM16A act: inactive; KCNK9 inh: -9.3*; Kir21 inh: 0.04; ANO1 block: inactive; KCNK9 inh conf: 28%*; Kir2-1 spec: inactive; HEK293 Tl ctr: 44%*

What do the screens show for `O=[N+]([O-])c1ccc(N/N=C/c2ccc(OCc3cccc4ccccc34)cc2)nc1`?
KCNK3 inh: inactive; TMEM16A act: inactive; KCNK9 inh: -9.3*; Kir21 inh: -0.03; ANO1 block: inactive; KCNK9 inh conf: 42%*; Kir2-1 spec: inactive; HEK293 Tl ctr: inactive
